Results on 49 compounds are retold here after PubChem BioAssay AID504333 (National Center for Advancing Translational Sciences (NCATS), 2011).

About 16,000 (4.4%) of roughly 360,000 compounds were called active. Roughly 9% stayed inconclusive and do not appear here. The list comes from a sample in which actives are over-represented; it also holds similar structures and randomly drawn compounds. Values without a mark were called inactive. Calls come from the whole dose curve; as a rule, active = well fitted inhibition curve with a large enough effect; inconclusive = small, poorly fitted or top-dose-only effect; inactive = no such curve, though single readings can be large or run the other way.
% is set by controls: 0 for no effect and ±100 for the full control effect; potency is the fitted concentration of half-maximal effect.

The target of the experiment is Bromodomain adjacent to zinc finger domain protein 2B (Homo sapiens) (UniProt Q9UIF8). Description: qHTS Assay for Inhibitors of BAZ2B. Note: nearly all actives have a fitted effect of over 60% in size. As to conditions: AlphaScreen BAZ2B-H3K14Ac peptide displacement; series mostly up to 114 µM; activity change, negative = inhibition: at the top concentration. An outline of the steps: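 AlphaScreen luminescence quantifies BAZ2B engagement of H3K14Ac peptide; the protein and biotinylated peptide are both at 50 nM final, buffer PBS pH 7.4 with 0.01% Tween-20, all steps at room temperature.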
Bromodomain adjacent to zinc finger domain protein 2B (Homo sapiens), sequence (Q9UIF8 whole entry, looked up, the tested form may be a part): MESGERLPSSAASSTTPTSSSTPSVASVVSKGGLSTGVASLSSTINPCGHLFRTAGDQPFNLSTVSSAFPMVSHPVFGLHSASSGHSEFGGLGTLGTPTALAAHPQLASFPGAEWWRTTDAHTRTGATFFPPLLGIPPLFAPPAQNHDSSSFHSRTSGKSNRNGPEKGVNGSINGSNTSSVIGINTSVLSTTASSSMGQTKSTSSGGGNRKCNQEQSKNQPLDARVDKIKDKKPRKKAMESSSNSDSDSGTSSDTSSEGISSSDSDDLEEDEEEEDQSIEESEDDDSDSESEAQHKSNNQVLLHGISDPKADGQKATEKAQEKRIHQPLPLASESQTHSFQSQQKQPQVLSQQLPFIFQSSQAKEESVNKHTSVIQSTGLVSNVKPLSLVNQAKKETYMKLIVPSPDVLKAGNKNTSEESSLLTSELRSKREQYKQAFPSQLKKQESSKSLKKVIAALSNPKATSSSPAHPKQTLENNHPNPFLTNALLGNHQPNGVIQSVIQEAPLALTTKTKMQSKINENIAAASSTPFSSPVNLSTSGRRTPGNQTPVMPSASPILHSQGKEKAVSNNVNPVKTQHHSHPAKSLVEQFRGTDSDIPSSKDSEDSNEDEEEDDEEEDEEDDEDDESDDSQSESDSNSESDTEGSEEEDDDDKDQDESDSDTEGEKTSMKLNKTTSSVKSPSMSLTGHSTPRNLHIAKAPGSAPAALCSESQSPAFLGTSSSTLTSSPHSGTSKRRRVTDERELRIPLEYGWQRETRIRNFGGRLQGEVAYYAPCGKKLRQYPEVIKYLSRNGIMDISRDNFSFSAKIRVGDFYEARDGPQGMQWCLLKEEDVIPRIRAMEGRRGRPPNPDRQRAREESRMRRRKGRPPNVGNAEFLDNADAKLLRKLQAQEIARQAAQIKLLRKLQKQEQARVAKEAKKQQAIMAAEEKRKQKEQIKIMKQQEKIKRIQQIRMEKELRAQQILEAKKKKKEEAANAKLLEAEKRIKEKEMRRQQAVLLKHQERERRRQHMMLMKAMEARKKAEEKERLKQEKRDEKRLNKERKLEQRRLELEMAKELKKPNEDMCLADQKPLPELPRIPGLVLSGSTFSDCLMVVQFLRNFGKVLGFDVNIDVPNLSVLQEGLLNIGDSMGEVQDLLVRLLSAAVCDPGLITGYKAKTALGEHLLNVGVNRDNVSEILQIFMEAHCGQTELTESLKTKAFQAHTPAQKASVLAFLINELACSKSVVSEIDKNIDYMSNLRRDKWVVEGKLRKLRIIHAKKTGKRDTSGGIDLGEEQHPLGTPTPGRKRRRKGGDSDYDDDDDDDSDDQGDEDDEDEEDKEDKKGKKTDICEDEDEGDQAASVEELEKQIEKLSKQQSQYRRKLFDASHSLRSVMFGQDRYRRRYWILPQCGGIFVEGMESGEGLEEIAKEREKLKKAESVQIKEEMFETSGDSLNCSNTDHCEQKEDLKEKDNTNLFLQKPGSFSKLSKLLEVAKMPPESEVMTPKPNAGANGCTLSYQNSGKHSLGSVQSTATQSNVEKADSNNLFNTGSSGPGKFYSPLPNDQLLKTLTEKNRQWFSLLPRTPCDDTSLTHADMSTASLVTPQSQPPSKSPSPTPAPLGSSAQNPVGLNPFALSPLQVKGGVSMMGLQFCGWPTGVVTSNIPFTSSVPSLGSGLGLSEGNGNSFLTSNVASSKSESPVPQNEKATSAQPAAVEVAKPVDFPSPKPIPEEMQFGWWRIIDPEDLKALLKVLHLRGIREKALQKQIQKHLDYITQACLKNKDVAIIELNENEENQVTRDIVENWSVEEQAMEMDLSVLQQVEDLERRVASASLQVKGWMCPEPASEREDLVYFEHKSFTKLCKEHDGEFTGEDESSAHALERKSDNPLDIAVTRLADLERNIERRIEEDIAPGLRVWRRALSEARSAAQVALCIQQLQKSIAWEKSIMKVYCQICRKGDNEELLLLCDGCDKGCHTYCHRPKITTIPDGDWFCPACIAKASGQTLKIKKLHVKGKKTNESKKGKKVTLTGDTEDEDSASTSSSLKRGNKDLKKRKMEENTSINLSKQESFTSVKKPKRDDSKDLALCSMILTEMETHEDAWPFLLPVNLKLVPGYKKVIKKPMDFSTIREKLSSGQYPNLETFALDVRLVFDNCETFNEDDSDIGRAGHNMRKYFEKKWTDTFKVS
Consider `O=C(O)c1ccccc1NC(=O)c1ccccc1-c1ccccc1C(=O)O`, for which the “activity change, negative = inhibition” value is 1.8%.
Same read-out and setting: as for `CCCN(C(=O)Cn1ncc2c([nH]c3ccc(C)cc32)c1=O)c1ccccc1C`, the figure is 1.79% [at 57.1 µM].
In the case of `CCCCCn1c(CCNC(=O)c2ccc(F)cc2)nc2ccccc21`, the “activity change, negative = inhibition” value was 0.99%.
Same read-out and setting: as for `CCOC(=O)N1CCc2c(sc3c2c(=O)n(-c2ccc(CC)cc2)c(=O)n3C)C1`, the figure is 2.66%.
As for `N#Cc1ccccc1CN1C(=O)S/C(=C/c2cccn2-c2cccc(C(=O)O)c2)C1=O`, the Potency was 25.1 µM (active).
For `COc1ccc(-n2c(SC)nc3sc4c(c3c2=O)CCN(C(C)=O)C4)cc1`, the “activity change, negative = inhibition” value is 4.86%.
As for `COc1ccc(NC(=O)CN(C)C(=O)c2cc(-c3ccc(C)o3)nc3ccccc23)cc1`, the “activity change, negative = inhibition” value was -4.4%.
`Cc1nn(Cc2ccccc2)c(C)c1C(=O)NCCN1C(=O)S/C(=C\c2ccc(F)cc2)C1=O`: the “activity change, negative = inhibition” value is 16.3%.
Regarding `CCCCN1C(=O)/C(=C/C=C2/C=Cc3ccccc3N2CC)SC1=S`, the “activity change, negative = inhibition” value was -28.8%.
Same read-out and setting: as for `CCOC(=O)C1CCN(S(=O)(=O)c2cc(F)ccc2OC)CC1`, the figure is -4.46%.
Take `CN(C)CCCn1c(SCc2ccc(Cl)cc2)nnc1-c1ccncc1`: the Potency was 56.2 µM (active).
As to `CCOC(=O)Cc1csc(NC(=O)CSc2nc(C)cc(=O)[nH]2)n1`, the Potency was 50.1 µM (active).
With `COc1cccc(Cn2c(SCc3ccc(C(=O)N4CCCCC4)cc3)nc3ccncc32)c1`, the “activity change, negative = inhibition” value was -11.2%.
Turning to `CCc1ccc(C2CC(=O)c3c([nH]c(C(=O)OCc4ccc(C)cc4)c3C)C2)cc1` (centres undefined), the “activity change, negative = inhibition” value was -5.92%.
Still for that read-out and setting: as for `CC1CCN(S(=O)(=O)c2ccc3c(ccn3CC(=O)O)c2)CC1`, the figure is -4.21% [at 57.1 µM]; as for `Cc1ccc(OCC(=O)NCCCNC(=O)c2cccnc2)cc1C`, -1.83%.
On to `O=C(Nn1cc(C(=O)N2CCN(c3ccccc3F)CC2)c2ccccc2c1=O)c1cnccn1`, for which the Potency is 28.2 µM (active).
For `O=C(Nc1cccnc1)c1cc2cc(Br)ccc2oc1=O`, the Potency was 79.4 µM (active).
On to `CCOc1ccccc1NC(=O)CN1CCCN(Cc2cccc(Cl)c2)S1(=O)=O`, for which the “activity change, negative = inhibition” value was -0.932%.
The same measure, in the same setting: as for `O=C(COc1ccc(/C=N/NC(=O)c2ccc(O)cc2)cc1)Nc1ccc([N+](=O)[O-])cc1`, the figure is -26.7%; as for `CCOC(=O)c1ccc(NC(=O)Cn2c(=O)n(-c3ccc(C)cc3)c(=O)c3c2cnn3C)cc1`, -1.23%; as for `O=Cc1c(N2CCN(c3cccc(Cl)c3)CC2)nc2ccccn2c1=O`, -33.1%.
Turning to `COc1ccc(OC)c(CNC(=O)c2c3c(nc4ccccc24)C(=O)N(C2CCCCC2)C3)c1`, the “activity change, negative = inhibition” value was -9.86%.
Regarding `CC(=O)Nc1cccc(/C(C)=N/NC(=O)c2c(-c3ccccc3Cl)noc2C)c1`, the “activity change, negative = inhibition” value was 5.83%.
With `COc1ccc(NC(=O)C(=O)NCc2ccco2)cc1`, the “activity change, negative = inhibition” value was 3.4%.
Still for that read-out and setting: to `Cc1ccccc1C(=O)Nc1cc(C)c(O)c(-c2nc3ccccc3o2)c1` belongs -18.7%.
`COCCCNCC(=O)Nc1sc(C)c(C)c1C(=O)OC`: the Potency was 50.1 µM (active).
On to `Cc1cc(C)c(C2C3=C(Nc4c2c(C)nn4-c2ccccn2)c2ccccc2C3=O)c(C)c1` (centres undefined), for which the Potency was 10 µM (active).
`CN(C)[C@@H]1C(=O)C(C(N)=O)=C(O)[C@@]2(O)C(=O)C3=C(O)c4c(O)ccc(Cl)c4[C@@H](O)[C@H]3C[C@@H]12`: the Potency is 10 µM (active).
As for `Cc1ccc(F)cc1S(=O)(=O)N1CCC(c2nc3ccccc3s2)CC1`, the “activity change, negative = inhibition” value was 0.45%.
On the same count and under the same terms, to `COc1ccccc1C(=O)NCCn1cc(SCc2ccccc2Cl)c2ccccc21` belongs -19.3%; to `CCOC(=O)C1CCN(c2ncnc3c2c(-c2ccccc2)cn3-c2cccc(C)c2)CC1`, -23.7%; to `CCOc1ccc(CCNC(=O)c2csc3c2CCCCC3)cc1`, 3.42%.
`COc1cccc(Cn2c(CNS(=O)(=O)c3ccc(Cl)s3)nc3cccnc32)c1`: the “activity change, negative = inhibition” value was -1.14%.
Consider `CN(C)CCOCCOc1ccc(Cl)c2ccccc12`, for which the Potency is 50.1 µM (active).
With `CCC(C)Nc1oc(-c2ccc(COc3ccc(Cl)cc3)o2)nc1C#N` (centres undefined), the “activity change, negative = inhibition” value is -34.3%.
Take `O=C1CCCC(O)=C1N=Nc1ccc2ncsc2c1`: the Potency is 50.1 µM (active).
On to `Cc1ccc(-n2c(C)cc(/C=N\NC(=O)CC(=O)NC(C)C)c2C)cc1`, for which the “activity change, negative = inhibition” value is -37.5%.
On the same count and under the same terms, to `Cc1cccc(N2CCN(C(=O)c3ccccc3NC(=O)C3CCCCC3C(=O)O)CC2)c1` (centres undefined) belongs -2.25%.
Take `COc1ccc2c(c1OC)C(=O)c1ccccc1C2=O`: the “activity change, negative = inhibition” value is -5.29%.
On to `CN(C(=O)CSc1nc2ccccc2n1Cc1ccccc1C#N)c1ccccc1`, for which the “activity change, negative = inhibition” value was -36.5%.
In the case of `CCCN(CCC)C(=O)C1CCCN(c2ncnc3c2nc2n3CCCCC2)C1` (centres undefined), the “activity change, negative = inhibition” value is 0.133%.
For the compound `CC1CN(C(=O)N2CCC(C(=O)NCc3ccco3)CC2)c2cc(Cl)ccc2O1` (centres undefined), the “activity change, negative = inhibition” value was -21.9%.
Take `COc1ccccc1CNC(=O)CCCn1c(=O)c2ccccc2n(CC(=O)Nc2ccc(C)cc2Cl)c1=O`: the “activity change, negative = inhibition” value was -9.06%.
Same read-out and setting: as for `CC(C)c1ccc(NC(=O)C2CCN(c3nc(-c4ccc(C(C)C)cc4)no3)CC2)cc1`, the figure is 17.5%; as for `CCCN1CCN(CCCNC(=O)c2ccc3nc(Cc4ccccc4)oc3c2)CC1`, -14.6%.
Still for that read-out and setting: to `Cc1cc(OCCCC(=O)NCCN2C(=O)S/C(=C\c3cccnc3)C2=O)ccc1Cl` belongs 6.35%; to `O=C(Nc1ccc2nc(SCCOc3ccccc3Cl)sc2c1)c1ccco1`, -28.6%.
Regarding `NC(=O)C1=C[C@H](c2csc3ccccc23)C[C@H](OCc2ccc(CO)cc2)O1`, the “activity change, negative = inhibition” value was -1.46%.
